This is one part of the list. Results filed as inconclusive are left out. Active and inactive are the calls of the source. The call rests on the fitted dose curve; in most records, active means well fitted activation curve with a large enough effect; inconclusive means small, poorly fitted or top-dose-only effect, or effect the other way; inactive means flat fitted curve, though single readings scatter.

The assay is described as follows: Confirmation Concentration-Response Assay for Cell signaling CRE-BLA (Fsk stim) - HEK293 CREB Luciferase. The settings on record: HEK293 CRE-luc2P, NKH477 EC10 potentiation, luminescence, 4 h. From the text: NIH Molecular Libraries Screening Centers Network [MLSCN] NIH Chemical Genomics Center [NCGC] MLSCN Grant: 1X01MH079867-01 Assay Provider: Marshall W. Nirenberg, U.S. National Heart, Lung and Blood Institute CRE Luciferase Assay Overview Memories persist for different lengths of time, from seconds or minutes to a lifetime. There are two kinds of memory: short-term memory (STM) and long-term memory (LTM). STM lasts for minutes to hours, which maybe mediated by modifications of molecules involved in synaptic functions. LTM lasts for days or longer, and may be due to the formation of new synapses or restructuring of existing synapses. LTM, but not STM, requires gene transcription and synthesis of proteins. CREB (cyclic-AMP Responsive Element Binding Protein) is one of the candidates plays an important role for enhancement of some types of LTM. CREB, a family of transcription factors, regulates the transcription of genes containing cAMP Responsive Elements (CRE). CRE is a nucleotide sequence often found in the promoter regions of genes that are binding sites for CREB. Using a luciferase reporter-gene under control of cAMP responsive element, a cell-based assay [CRE-luc2P HEK293 developed by Promega] was used to measure forskolin-induced signaling. The selected compounds were measured for their ability to modulate positively the action of EC10 NKH 477, a water soluble forskolin, on reporter gene activity. Compounds were screened in a titration series in 1536-well format. Positive modulators were identified based on the AC50 values derived from the screening data.
NCGC Assay Protocol Summary 2500 cells/5uL in DEME with 1% FBS was dispensed into 1536-well plates and cells were cultured at 37 degrees Celsius overnight. Next day 23 nL of compounds or DMSO were delivered to each well using a pin tool, and 1uL of EC10 level of NKH 477, or EC100 level of IBMX, a PDE inhibitor, in the present of NKH 477, or assay medium was added. And then the plates were incubated at 37 degrees Celsius for 4 hours. 6 uL of Bright-Glo luciferase (Promega, WI) was added to each well. After incubated at room temperature for 10min the plates were measured for luminescence intensity on a ViewLux (Perkin Elmer) detector. Keywords: NIH Roadmap, MLSCN, MLSMR, qHTS, NCGC, CRE, luciferase, reporter-gene assay.
Turning to `CC1CCc2sc3nc(N4CCN(CCO)CC4)n4ncnc4c3c2C1` (stereo not given), the Potency was 12.6 µM (active).

For the compound `Cc1nn(-c2ccccc2)c2sc(C(=O)N(Cc3ccco3)C(C)C(=O)NC(C)(C)C)cc12` (stereo not given), the Potency is 4.47 µM (active).

Take `CCc1nc(Nc2ccc3nccnc3c2)c2oc3ccccc3c2n1`: the Potency was 1.26 µM (active).

Consider `COc1ccc(CCNC(=O)CSc2nc(C)nc3c2oc2ccccc23)cc1OC`, for which the Potency is 10 µM (active).

Turning to `Cc1nc(SCC(=O)Nc2cc(C)on2)c2c3c(sc2n1)CCCC3`, the Potency was 4.47 µM (active).
